Source: PubChem BioAssay (NCATS)
Where “and” joins values, the source holds several entries; their conditions need not be identical. Identical values can stand only once. Records with an inconclusive call do not appear. More than one record can exist for a structure, and the calls need not agree. Calls of active or inactive are those of the source. Unless noted, calls follow the shape of the dose curve; as a rule, active = well fitted curve in either direction with a large enough effect (not every such curve was filed as active); inconclusive = small, poorly fitted or top-dose-only effect, or another doubt; inactive = flat fitted curve, though single readings scatter.

Tests used:
[1] = AP1 Signaling Pathway (AID 357); settings: ME-180 AP-1-bla reporter, EGF-induced, beta-lactamase ratio, 5 h;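 also: ME-180 reporter cells stimulated with EGF at its EC50 level; % is scaled to controls: 0 for no effect and ±100 for the full control effect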
In short: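 AP-1-bla ME-180 cells, Opti-MEM + 0.5% dialyzed FBS, plated overnight 37 °C. Cpd titration + EC50 EGF, 5 h 37 °C. CCF4 2.5 h RT; ex 405, em 460/530 ratio → %activity, AC50.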

[2] = target: Cytochrome P450 1A2 (Homo sapiens) (UniProt P05177); assay: p450-cyp1a2 (AID 410; calls by dose curve; also: potency is read from the fitted curve at half-maximal effect;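 as to activity change, negative = inhibition: -100% = full effect of reference inhibitor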); settings: recombinant CYP1A2, luciferin-ME demethylation, luminescence; series mostly up to 57 µM
In short: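 Read-out is luminescence from luciferin produced by CYP1A2 demethylation of Luciferin-ME (100uM, at Km). Detection reagent stopped the 60 min NADPH-dependent reaction; signals were normalized to 57 uM furafylline.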

[3] = NFAT Signaling Pathway (AID 444); settings: Jurkat NFAT-bla M1, carbachol, beta-lactamase ratio, 5 h;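 also: carbachol stimulus at about its EC50 of 1 µM final; % is scaled to controls: 0 for no effect and ±100 for the full control effect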
In short: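 Jurkat cells carrying an NFAT-driven β-lactamase reporter and co-transfected muscarinic M1 receptor were treated with compound plus carbachol (1 uM final, an EC50 level) for 5 h at 37 °C. CCF4 loading followed for 1 h at RT; 460/530 nm ratio gave %activity.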

[4] = Stat Signaling Pathway (AID 446); settings: ME-180 (cervical carcinoma) SIE beta-lactamase reporter, IL-6 stimulated, 5 h;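 also: ME-180 cervical cancer cells given 40 pM IL-6 alongside compound; SIE-controlled beta-lactamase reporter measured as 460/530 nm FRET emission ratio; % is scaled to controls: 0 for no effect and ±100 for the full control effect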
In short: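 Emission at 460 and 530 nm (excitation 405 nm) reports SIE-controlled beta-lactamase in ME-180 cells. Cells received compound with 40 pM IL-6 for 5 hrs at 37 C; data scaled between 300 pM IL-6 and 125 nM JAK-inhibitor controls.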

[5] = target: Glucocorticoid receptor (Homo sapiens) (UniProt P04150); assay: GR-GFP Redistribution (AID 450;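 active = compounds whose dose series gives a full or clear partial fitted curve of increased nuclear translocation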; also: potency is read from the fitted curve at half-maximal effect); settings: U2OS GR-GFP nuclear translocation, laser cytometry, 2 h
Sequence of Glucocorticoid receptor (Homo sapiens) (P04150 whole entry, looked up): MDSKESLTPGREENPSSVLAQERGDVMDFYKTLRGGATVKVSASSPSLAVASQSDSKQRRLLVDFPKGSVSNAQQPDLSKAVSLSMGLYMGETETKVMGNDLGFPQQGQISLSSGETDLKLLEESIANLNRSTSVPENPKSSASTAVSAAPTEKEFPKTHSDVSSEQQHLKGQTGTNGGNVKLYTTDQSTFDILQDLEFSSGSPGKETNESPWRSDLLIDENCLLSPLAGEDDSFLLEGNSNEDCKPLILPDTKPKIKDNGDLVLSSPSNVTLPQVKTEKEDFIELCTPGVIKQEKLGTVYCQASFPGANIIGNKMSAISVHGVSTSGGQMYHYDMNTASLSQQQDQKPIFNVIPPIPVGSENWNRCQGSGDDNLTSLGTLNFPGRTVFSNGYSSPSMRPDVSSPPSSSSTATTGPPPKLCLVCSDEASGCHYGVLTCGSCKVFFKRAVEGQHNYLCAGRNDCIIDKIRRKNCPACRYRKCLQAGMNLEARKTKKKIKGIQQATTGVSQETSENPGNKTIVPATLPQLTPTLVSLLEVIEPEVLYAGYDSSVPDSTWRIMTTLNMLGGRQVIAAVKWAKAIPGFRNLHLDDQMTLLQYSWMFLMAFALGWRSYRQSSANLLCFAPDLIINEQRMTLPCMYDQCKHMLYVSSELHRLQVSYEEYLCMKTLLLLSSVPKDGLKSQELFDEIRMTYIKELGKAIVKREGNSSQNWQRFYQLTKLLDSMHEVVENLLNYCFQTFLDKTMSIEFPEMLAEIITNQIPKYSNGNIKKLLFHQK

Sequence of Cytochrome P450 1A2 (Homo sapiens) (P05177 whole entry, looked up): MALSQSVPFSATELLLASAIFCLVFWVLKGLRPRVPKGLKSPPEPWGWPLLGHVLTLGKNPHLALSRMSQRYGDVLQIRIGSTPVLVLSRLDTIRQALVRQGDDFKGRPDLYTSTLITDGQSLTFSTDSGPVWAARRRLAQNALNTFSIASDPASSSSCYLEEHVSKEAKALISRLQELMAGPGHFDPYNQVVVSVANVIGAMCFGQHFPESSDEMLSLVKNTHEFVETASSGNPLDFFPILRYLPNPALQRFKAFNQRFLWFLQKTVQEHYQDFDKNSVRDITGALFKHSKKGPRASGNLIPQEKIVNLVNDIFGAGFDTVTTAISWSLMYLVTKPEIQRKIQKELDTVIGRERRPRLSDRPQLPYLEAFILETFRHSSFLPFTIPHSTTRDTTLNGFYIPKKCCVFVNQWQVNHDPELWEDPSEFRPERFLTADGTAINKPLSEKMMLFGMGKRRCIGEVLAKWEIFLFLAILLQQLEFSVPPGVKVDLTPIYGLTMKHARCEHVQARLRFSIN

NCCc1c[nH]c2ccccc12
inactive: activity change, negative = inhibition ([1]; at 38 µM (top of the series)) -5.53% | activity change, negative = inhibition ([3]; at 38 µM (top of the series)) -3.55% | activity, negative = inhibition ([4]; at 38 µM (top of the series)) -11.1% | Potency [5] > 46 µM
active: Potency [2] 3.16 µM

CCCN1CCC[C@H](c2cccc(O)c2)C1
inactive: activity change, negative = inhibition ([1]; at 38 µM (top of the series)) -0.74% and -8.16% | Potency [2] | activity change, negative = inhibition ([3]; at 38 µM (top of the series)) -6.4% and -13.2% | activity, negative = inhibition ([4]; at 38 µM (top of the series)) 0.0297% and 5.34% | Potency [5] > 46 µM

Cn1cnc(CCN)c1
inactive: activity change, negative = inhibition ([1]; at 38 µM (top of the series)) 7.44% | Potency [2] | activity change, negative = inhibition ([3]; at 38 µM (top of the series)) 6.43% | activity, negative = inhibition ([4]; at 38 µM (top of the series)) 0.0099% | Potency [5] > 46 µM

CCCCc1ccc(C(=O)O)nc1
inactive: activity change, negative = inhibition ([1]; at 17.2 µM (top of the series)) -4.11% | activity change, negative = inhibition ([1]; at 38 µM (top of the series)) -6.7% | activity change, negative = inhibition ([3]; at 17.2 µM (top of the series)) -0.081% | activity change, negative = inhibition ([3]; at 38 µM (top of the series)) 6.08% | activity, negative = inhibition ([4]; at 17.2 µM (top of the series)) 6.81% | activity, negative = inhibition ([4]; at 38 µM (top of the series)) 9.55% | Potency [5] > 46 µM and > 20.6 µM
31.6 µM (active) and inactive: Potency [2]

O=C1CCCN1CC#CCN1CCCC1
inactive: activity change, negative = inhibition ([1]; at 38 µM (top of the series)) 8.1% | Potency [2] | activity, negative = inhibition ([4]; at 38 µM (top of the series)) -7.65% | Potency [5] > 46 µM

Cc1nccc2c1[nH]c1ccccc12
inactive: activity change, negative = inhibition ([1]; at 17.2 µM (top of the series)) -6.36% | activity change, negative = inhibition ([1]; at 38 µM (top of the series)) -14.9% | activity change, negative = inhibition ([3]; at 17.2 µM (top of the series)) -12.1% | activity change, negative = inhibition ([3]; at 38 µM (top of the series)) -12.6% | activity, negative = inhibition ([4]; at 17.2 µM (top of the series)) 1.58% | activity, negative = inhibition ([4]; at 38 µM (top of the series)) 11% | Potency [5] > 46 µM and > 20.6 µM
active: Potency [2] 3.98 µM and 1.26 µM and 631 nM

CCCN1CCO[C@@H]2c3cc(O)ccc3OC[C@H]21
inactive: activity change, negative = inhibition ([1]; at 38 µM (top of the series)) -14.2% and 2.45% | activity change, negative = inhibition ([3]; at 38 µM (top of the series)) 8.87% and 8.95% | activity, negative = inhibition ([4]; at 38 µM (top of the series)) 12% and -17.6% | Potency [5] > 46 µM
